Assay outcomes: PubChem BioAssay, several laboratories
PolyA inhibitor: blocks polyadenylation in yeast reporter cells; S. cerevisiae SKY197-pL101 polyadenylation reporter, beta-gal luminescence; efflux-impaired pdr1/pdr3 knockout yeast; score 100 = 6 SD above DMSO; activity score, % at 12 µM; 300,000 compounds, 0.02% hits; AID 1875;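 active = lowest replicate activity score at least 50, where 100 means six control SD above control mean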;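 note: yeast exposed to compound for 9 h at 30 °C; higher score means more reporter readthrough which indicates perturbed polyadenylation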
CaV13 FRET inh: Disruptors of the CACNA1D IQ motif to Ca2+-dependent inactivation inhibitor domain association, primary screening, Förster resonance energy transfer in intact living … | inhibition, % at 12.3 µM | 340,000 compounds, 0.098% hits | HEK cells, CFP/YFP FRET ICDI-IQ, plate reader, 10 min; percent FRET-ratio fall versus neutral wells;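 active = mean replicate inhibition of at least 30% and at least 1% of replicates passing that level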;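 note: 0% = median of the neutral control wells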
IDE cell activ: boosts human insulin-degrading enzyme activity in HEK cells | P14735 | activation, % at 5.96 µM | 340,000 compounds, 0.073% hits | AID 493087 | FAbeta-B cleavage, fluorescence polarization; 0% vehicle, 100% cell-free pure enzyme wells;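 active = activation above the mean of all tested compounds plus 3 SD, set per screening campaign, cut at about 17% in these data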
ALR H2O2 inh: human ALR oxidase inhibition via reduced H2O2; purified ALR, DTT oxidation, H2O2 HRP-luminol luminescence; AID 485317; inhibition, % (no concentration beside the values); 290,000 compounds, 3.8% hits;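 active = mean replicate inhibition above about 79%, with every replicate also reaching it, limit read from the data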
Target sequence (P55789 whole entry, looked up): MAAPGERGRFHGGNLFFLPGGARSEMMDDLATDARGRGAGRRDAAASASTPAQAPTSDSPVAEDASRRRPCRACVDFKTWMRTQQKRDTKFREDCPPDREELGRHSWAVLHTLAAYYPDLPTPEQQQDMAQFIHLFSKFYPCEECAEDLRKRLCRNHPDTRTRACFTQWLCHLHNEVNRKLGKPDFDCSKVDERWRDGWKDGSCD
PfM18AAP inh-1: PfM18AAP enzyme inhibition. recombinant PfM18AAP, H-Glu-NHMec fluorogenic cleavage. inhibition, % at 7.35 µM. 290,000 compounds, 1.2% hits. AID 1822;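 active = inhibition above the campaign mean inhibition over all tested compounds plus 3 SD, cut at about 28% in these data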;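 note: 0% = plate median of test compound wells and 100% = 2 mM ZnCl2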
IDE inh: inhibitors of human insulin-degrading enzyme in cells. P14735. HEK cells, FAbetaB cleavage, fluorescence polarization. inhibition, % at 5.59 µM. 320,000 compounds, 0.41% hits;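 active = percent inhibition above the average of all tested compounds plus 3 SD, set per screening campaign, cut at about 16% in these data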;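 note: IDE supplied by intact live HEK cells; FP after avidin binding of uncleaved biotin substrate so inhibition keeps polarization high; 0% = DMSO wells and 100% = 60 µM reference IDE inhibitor Ii1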
PfM18AAP inh-2: confirmation of Plasmodium falciparum M18 aspartyl aminopeptidase inhibitors; shares compounds with PfM18AAP inh-1; recombinant PfM18AAP, H-Glu-NHMec fluorogenic cleavage; inhibition, % at 7.35 µM; 2,400 compounds, 28% hits;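 active = mean inhibition over replicate wells above the hit cutoff set for the earlier primary screen, cut at about 29% in these data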;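 note: 0% = median of test compound wells and 100% = 2 mM ZnCl2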
CTSL1 counter: counter-screen for PFM18AAP inhibitors: confirmation of human cathepsin L inhibitors; shares compounds with PfM18AAP inh-1; purified cathepsin L1, Z-Leu-Arg-MCA fluorescence; inhibition, % at 5.96 µM; 2,400 tested, under 10 active;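 active = average inhibition across replicates above the hit cutoff set in the earlier primary screen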;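 note: 0% = median of test compound wells and 100% = Z-Phe-Ala-diazomethylketone 1 µM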
Target sequence (P07711 whole entry, looked up): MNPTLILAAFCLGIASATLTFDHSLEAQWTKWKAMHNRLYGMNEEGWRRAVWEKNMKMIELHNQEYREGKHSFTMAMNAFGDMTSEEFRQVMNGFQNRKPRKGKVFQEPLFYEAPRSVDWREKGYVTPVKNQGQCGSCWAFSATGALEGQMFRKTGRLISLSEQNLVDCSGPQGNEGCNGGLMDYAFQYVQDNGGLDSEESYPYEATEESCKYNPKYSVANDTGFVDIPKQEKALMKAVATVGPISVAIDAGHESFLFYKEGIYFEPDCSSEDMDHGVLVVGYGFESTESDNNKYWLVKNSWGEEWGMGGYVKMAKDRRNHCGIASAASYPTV
Active calls of the source: *; ? = inconclusive; nt = not tested or not shown. Rows were chosen to be rich in hits. Some 4.1% of all compounds tested hit in one or more screens of this group.

SMILES	PolyA inhibitor	CaV13 FRET inh	IDE cell activ	ALR H2O2 inh	PfM18AAP inh-1	IDE inh	PfM18AAP inh-2	CTSL1 counter
CN(Cc1cccs1)S(=O)(=O)c1ccc(Cl)cc1F	nt	-2.8	4.2	-5.1	nt	-0.4	nt	nt
Cc1ccccc1NC(=O)c1sc2nc(N3CCOCC3)c3c(c2c1N)CCCC3	-12.7	-5.3	-21.7	-10.4	41.2*	5.4	25.6	2.7
CCn1c(CN2CCOCC2)nnc1SCC(=O)Nc1ccccc1Cl	5.5	-2.9	0.8	nt	-4.3	2.3	nt	nt
O=S(=O)(CCN1CCN(c2ccccc2O)CC1)c1cc(Cl)ccc1Cl	nt	-5.7	4.6	nt	nt	nt	nt	nt
Oc1ccc(/C=N/n2cc(-c3ccccc3)[nH]c2=S)cc1	3.5	6.7	0.4	98.8*	61.1*	-0.8	41.5*	4.2
O=C(O)C1=C[C@@H](c2ccc3c(c2)OCO3)C[C@@H](OCc2ccc(CO)cc2)O1	-10.6	-4.8	3.1	-6.6	35.5*	4.2	-13.0	1.6
COc1ccc(CNC(=O)/C=C/[C@H]2O[C@@H](n3cc(C)c(=O)[nH]c3=O)C[C@@H]2O)cc1	nt	-3.3	nt	nt	nt	nt	nt	nt
CC(C)NC(=O)C1(C)CCN1C(=O)c1ccc(F)c(Cl)c1 (stereo not drawn)	nt	-6.0	nt	nt	nt	nt	nt	nt
Cc1oc(-c2ccccc2F)nc1CN1CCC(C(=O)NC2CCCCCCC2)CC1	4.4	nt	6.2	nt	1.1	nt	nt	nt
CSCC[C@H](NC(=O)N1CCn2c1nc1ccccc12)C(=O)NCc1ccccc1	1.9	-2.8	0.6	-15.9	-1.3	0.1	nt	nt
Cc1ccn2c(Nc3ccc4c(c3)OCO4)c(-c3ccccn3)nc2c1	-37.4	-12.9	4.9	58.0	8.3	0.1	nt	nt
O=C1C(C2=NC(c3ccccn3)C3C(=O)N(c4ccccc4)C(=O)C23)=C(O)c2ccccc21 (stereo not drawn)	13.2	-16.2	0.5	-3.2	70.5*	2.5	-30.5	1.6
COc1ccccc1NC(=O)c1sc2nc(N3CCOCC3)c3c(c2c1N)CCCC3	3.7	-5.0	1.0	nt	26.7	-0.1	nt	nt
COc1ccc(-c2nc3ncccn3c2Nc2ccc3c(c2)OCCO3)cc1	13.9	-2.1	3.5	nt	-1.6	nt	nt	nt
COc1cc(/C=N/n2cc(-c3ccccc3)[nH]c2=S)cc(OC)c1O	2.6	2.0	-10.0	nt	62.2*	0.9	48.1*	1.6
Cc1ccc(/C=N/n2c(-c3ccc(Cl)cc3)n[nH]c2=S)o1	-4.4	-4.7	2.5	6.8	31.9*	-0.5	-23.6	3.2
O=C(CNC(=O)C12CC3CC(CC(C3)C1)C2)N1CCCC(C(F)(F)F)C1 (stereo not drawn)	nt	-9.4	nt	nt	nt	nt	nt	nt
CCOC(=O)c1ccc(N=Nc2c(C)c(C#N)c(O)[nH]c2=O)cc1	-18.0	-5.8	2.0	-23.8	-10.8	-0.2	nt	nt
Cc1cc(C(F)(F)F)cc(NNC(=O)NC(=O)c2c(F)cccc2Cl)n1	-6.0	-5.0	-1.4	nt	41.7*	4.2	-2.8	6.0
COc1ccccc1NS(=O)(=O)c1cc(NC(=S)NCCN2CCOCC2)ccc1N1CCOCC1	2.3	-1.2	-1.2	24.1	37.9*	2.2	11.7	0.9
Cc1ccccc1CN1C2=NCCCN2c2ccccc21	11.6	-3.4	1.1	-9.4	-0.2	0.0	nt	nt
CCOc1cccc2cc(-c3nnc(NCc4ccco4)s3)c(=O)oc12	-9.1	-15.6	2.7	29.6	32.5*	2.5	-13.5	1.9
O=c1ccc2[n+]([O-])c3ccc(O)cc3oc-2c1	-11.9	-18.8	9.4	nt	39.1*	nt	-37.2	3.9
COc1ccc(OCC(=O)NNC(=S)NC(=O)c2ccc([N+](=O)[O-])cc2)cc1	0.0	-3.0	-0.7	nt	33.1*	-3.1	-2.8	2.5
CNC[C@H](O)c1ccc(O)c(O)c1	-12.9	-5.6	5.9	60.2	54.3*	5.3	65.9*	-8.0
SMILES	PolyA inhibitor	CaV13 FRET inh	IDE cell activ	ALR H2O2 inh	PfM18AAP inh-1	IDE inh	PfM18AAP inh-2	CTSL1 counter
O=C(CSc1nnc(-c2cccc(F)c2)o1)Nc1nncs1	-2.0	-1.1	2.2	25.4	50.1*	1.2	-32.1	-2.8
O=C(Oc1coc(CSc2ncccn2)cc1=O)c1ccco1	-0.2	-7.2	1.2	?	-8.5	0.1	nt	nt
O=c1c2ccccc2nc2n1CCC2	-4.8	-5.9	0.2	0.8	45.5*	-0.9	17.3	-10.0
COc1ccccc1NS(=O)(=O)c1cc(NC(=O)c2sccc2C)ccc1N1CCCC1	6.5	-5.9	-0.7	-2.6	56.0*	-2.2	7.8	-2.2
COc1ccc(N2CCN(C(=O)CCCn3c(=O)[nH]c4ccsc4c3=O)CC2)cc1	-13.8	-6.6	-7.1	65.3	2.1	0.3	nt	nt
CCN(C(=O)C(C)N1C(=O)/C(=C/c2ccco2)SC1=S)C1CCS(=O)(=O)C1 (stereo not drawn)	6.2	-7.2	5.8	-19.8	43.2*	2.4	-43.1	2.4
CCN1C(C)=C(C)S/C1=C1\SC(=S)N(N)C1=O	-2.0	-1.5	0.0	nt	75.5*	10.6	-19.9	1.5
Cc1ccc(C)c(Cn2c3ccccc3c3cnn(CC(=O)NCCCN4CCCCC4)c(=O)c32)c1	2.9	-7.2	4.1	-6.5	2.9	0.6	nt	nt
COc1ccc2nc(NCCO)[nH]c2c1	14.8	-4.9	-0.1	nt	-22.2	2.7	nt	nt
Nc1[nH]c(C(=O)c2ccccc2)c(-c2ccc(Cl)cc2)c1C(=O)c1c[nH]c2ccccc12	nt	-7.9	nt	nt	nt	nt	nt	nt
O=C(NCc1ccccc1)[C@H]1CCCN1C(=O)[C@H]1CCCN1C(=O)c1ccccc1	nt	-11.2	nt	nt	nt	nt	nt	nt
CCN(CC)C(=S)SCC(=O)Nc1nc(=O)c2ccccc2s1	-22.6	-1.2	-1.5	-13.4	32.1*	7.0	-53.2	-9.4
Cc1cc(C)c2nc(NNC(=O)c3ccc(S(=O)(=O)N4CCCCC4)cc3)sc2c1	-0.5	2.3	4.8	5.7	35.7*	0.2	-21.9	3.2
NS(=O)(=O)c1ccc(NNC(=O)c2sccc2Cl)cc1	-2.1	-3.3	-0.8	15.2	52.0*	5.0	27.8	-7.8
O=C(Nc1ncnc2sc3c(c12)CCCC3)c1ccncc1	11.6	-2.0	1.3	-12.8	0.8	-1.4	nt	nt
CCc1ccc(N2C(=O)CC(N(CC3CCCO3)C(=O)/C=C/C(=O)O)C2=O)cc1 (stereo not drawn)	16.7	-4.1	2.8	-2.3	-4.6	3.3	nt	nt
COc1ccc(Cl)cc1C(=O)Nn1cnnc1	-22.8	8.0	2.6	nt	36.8*	4.0	27.8	-4.1
O=C(O)c1nn(-c2ccccc2)ccc1=O	-6.6	nt	0.9	-2.8	1.6	-1.5	nt	nt
COc1cc(CNc2ccc3[nH]c(=O)[nH]c3c2)cc(Br)c1OCc1ccc(F)cc1	-9.3	-19.1	2.9	19.2	-8.9	nt	nt	nt
